# PubChem BioAssay (EPA / NIEHS)
# Calls of active or inactive are those of the source. How the source made its calls: active means hit-call score of the fitted dose curve at least 0.9, where 1 is the maximum; inconclusive means response in the unintended direction; inactive means score below 0.9.
# Test: LTEA_HepaRG_LDH_cytotoxicity: Cytotoxicity Assessment in the Life Technologies and Expression Analysis (LTEA) Assay (AID 2283563)
# Procedure: LTEA_HepaRG is a cell based, multiplexed-readout assay that uses HepaRG, a human liver cell line, with measurements taken at 48 hours after chemical dosing on a 96-well plate.LTEA_HepaRG_LDH_cytotoxicity is one of 102 assay component(s) measured in the LTEA HepaRG cell culture assay. It is a marker of cell viability / cytotoxicity.Data from the assay component LTEA_HepaRG_LDH_cytotoxicity was analyzed into 1 endpoint. This assay endpoint, LTEA_HepaRG_LDH_cytotoxicity, was analyzed in the positive fitting direction relative to DMSO as the negative control and baseline of activity. Using a type of inducible reporter, measures of mRNA induction for loss-of-signal activity can be used to understand cell death. To generalize the intended target to other relatable targets, this assay endpoint is annotated to the cell cycle intended target family, where the subfamily is proliferation.
# A total of 1060 chemcials from the ToxCast library were tested in eight-point concentration-response experiments. Cell culture and cytotoxicity assays were conducted at Thermo Fisher Scientific's Custom Services facility (Madison, WI). A single lot of human HepaRG cells (Thermo Fisher Scientific, Frederick, MD) was used for the cell culture experiments. 96-well format collagen type I coated plates of human HepaRG cells were prepared using established methods. Briefly, cryopreserved HepaRG cells were thawed, plated at a density of approximately 100,000 cells/well in HepaRG Thaw, Plate, and General Purpose media (HPRG770, Thermo Fisher Scientific), and incubated for 48 hours. 0.5% DMSO was selected as vehicle control to balance the requisite need of DMSO in HepaRG cultures to maintain differentiation (for example, baseline metabolism, proportions of hepatocytes vs. cholangiocytes), while enabling further hepatic receptor pathway activation (for example, PXR and CAR) in response to chemical exposure. 48 hours after plating, the culture medium was replaced with HepaRG Serum-Free Incudtion Media. Cells were exposed to each test chemical in duplicate and maintained in CO2 incubators for another 48 hours. Chemical plates were thawed to room temperature and 200x concentrations of treatment groups were prepared. 8-point conentration-reponse curves were made with the highest exposure at 100 uM, followed by half-log dilutions, all in 0.5% DMSO. Each test plate contained variouse controls, induction positive controls (1mM phenobarbital), cytotoxicity positive controls ([…] aflatoxin B1), vehicle controls (0.5% DMSO), and total lysis controls (0.5% DMSO). Cell morphology images were taken using an Essen IncuCyte FLR automated microscope, with six 96-well plates imaged in about 24 minutes. Images were captured and exported and JPEG files. Spent culture media was transfered to black-well plates for the LDH assay, and remaining media was sorted at -80 C for later use. Cells were treated with RLT buffer and frozen until shipped for gene expression analysis. Total RNA was isolated from the cell suspension in 75 uL of Buffer RLT (Qiagen, Germantown, MD 20874) by Quintiles/Expression Analysis (Durham, NC) using a custom isolation procedure. Total RNA from each plate well was transferred to a preamplification plate. Fluidigm's 96.96 Dynamic ArrayTM (Fluidigm, Amsterdam, the Netherlands) technology was used for gene expression analyses by quantitative reverse transcription polymerase chain reaction (qRT-PCR, performed by Quintiles/Expression Analysis, Durham, NC)89. Standard TaqManTM Assays (Applied Biosystems/ThermoFisher Scientific, Foster City, CA) were used to assess the expression of 93 genes selected based on their selectivity and sensitivity to important hepatic receptors known to be modulated by environmental chemicals; importance in human hepatocyte functionality; and hepatotoxicity. […]
Compound,outcome,AC50
c1ccc2cc3ccccc3cc2c1,inactive,–
O=C(NO)C1(NS(=O)(=O)c2ccc(Oc3ccc(F)cc3)cc2)CCOCC1,inactive,–
NC(=O)NN=Cc1ccc([N+](=O)[O-])o1,inactive,–
Cn1cc[nH]c1=S,inactive,–
CCCCCCCCCC,inactive,–
NC(N)=O,inactive,–
OC(CCl)CCl,inactive,–
O=C(O)[C@H](O)[C@@H](O)C(=O)O,inactive,–
OCC(CO)(CO)CO,inactive,–
C[C@]12C=CC(=O)C=C1CC[C@H]1[C@@H]3C[C@@H](O)[C@](O)(C(=O)CO)[C@@]3(C)C[C@H](O)[C@@]12F,inactive,–
CCCCCCCCN(C)C,inactive,–
CCCC(CCC)C(=O)O,inactive,–
NC(=O)N1c2ccccc2C=Cc2ccccc21,inactive,–
CCCCN1C(=O)[C@@H]([C@H](O)C2CCCCC2)NC(=O)C12CCN(Cc1ccc(Oc3ccc(C(=O)O)cc3)cc1)CC2,–,37.5 µM (active)
CC(C)CCCCCCOC(=O)C1CCCCC1C(=O)OCCCCCCC(C)C (stereo not given),inactive,–
OC(Cn1cncn1)(Cn1cncn1)c1ccc(F)cc1F,inactive,–
CCOc1ccc2[nH]cc(C(=O)NCc3ccccc3)c(=O)c2n1,inactive,–
CCCOc1ccc(S(=O)(=O)N2CCN(CC)CC2)cc1-c1nc2c(CC)n(Cc3ccccn3)nc2c(=O)[nH]1,inactive,–
CC(C)C(=O)Nc1ccc([N+](=O)[O-])c(C(F)(F)F)c1,inactive,–
CC(C)c1nnc2ccc(-c3ocnc3-c3cc(F)ccc3F)cn12,inactive,–

Compound,outcome,AC50
C=CCc1cc(S(=O)(=O)c2ccc(O)c(CC=C)c2)ccc1O,–,76.7 µM (active)
CC(=O)c1ccccc1,inactive,–
O=C(O)c1ccc2c(c1)nc(C(=O)NC1CCN(C3CC3)CC1)n2Cc1cc(-c2ccc(Cl)s2)on1,inactive,–
CCCc1ccccc1,inactive,–
c1ccc(C(O[C@@H]2CCCN(CCc3ccc4c(c3)OCO4)C2)c2ccccc2)cc1,–,74.7 µM (active)
O=C(O)c1cccc(C(=O)O)c1,inactive,–
OC[C@H]1O[C@@H]2O[C@H]3[C@H](O)[C@@H](O)[C@@H](O[C@H]4[C@H](O)[C@@H](O)[C@@H](O[C@H]5[C@H](O)[C@@H](O)[C@@H](O[C@H]6[C@H](O)[C@@H](O)[C@@H](O[C@H]7[C@H](O)[C@@H](O)[C@@H](O[C@H]1[C@H](O)[C@H]2O)O[C@@H]7CO)O[C@@H]6CO)O[C@@H]5CO)O[C@@H]4CO)O[C@@H]3CO,inactive,–
OC[C@H]1O[C@@](CO)(O[C@H]2O[C@H](CO)[C@@H](O)[C@H](O)[C@H]2O)[C@@H](O)[C@@H]1O,inactive,–
COS(C)(=O)=O,inactive,–
CC[C@H](C)C(=O)O[C@H]1C[C@H](O)C=C2C=C[C@H](C)[C@H](CC[C@@H](O)C[C@@H](O)CC(=O)O)[C@H]21,inactive,–
c1ccc2ncccc2c1,inactive,–
NC(=O)N(O)[C@@H]1COc2cc(OCc3ccccc3)ccc21,inactive,–
CCc1ccc(O)c(C(C)(C)C)c1,inactive,–
Nc1ccn([C@@H]2O[C@H](CO)[C@@H](O)[C@@H]2O)c(=O)n1,inactive,–
O=S(=O)(O)c1ccc(N=Nc2c(O)ccc3cc(S(=O)(=O)O)ccc23)cc1,inactive,–
CCCCOC(=O)c1ccccc1,inactive,–
Cc1nccn1-c1ccc(Sc2cccc(C3(C(N)=O)CCOCC3)c2)cc1,–,20.3 µM (active)
CCCCCCOC(=O)CC(CC(=O)OCCCCCC)(OC(=O)CCC)C(=O)OCCCCCC,inactive,–
Cc1ncc([C@@H](CCCCCCc2ccc3c(n2)NCCC3)CC(=O)O)cn1,inactive,–
CCc1cccc(CC)c1N,inactive,–
